From PubChem BioAssay (EPA / NIEHS) come the findings set out here.

By AC50 is commonly meant the midpoint of the concentration-response curve, whichever way the signal moves.

What all share (conditions): mRNA level, 48 h; actives raise or lower the signal
Read-out in one test: Caspase-3 (Homo sapiens) (UniProt P42574)
Put plainly: LTEA_HepaRG_CASP3: Life Technologies and Expression Analysis (LTEA) Assay for cysteine-aspartic acid protease (CASP3) using HepaRG (AID 2283477). Summed up: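 HepaRG, 48 h exposure, 8 conc. (top 100 uM, half-log steps, duplicate), 0.5% DMSO vehicle; qRT-PCR of CASP3 transcript, housekeeping-normalised (ACTB/GAPDH/POLR2A); bidirectional curve fit vs DMSO baseline.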

Read-out in test [1]: Cytochrome P450 (CYP1A2), CYP1A2 (gene 1544)
Put plainly: LTEA_HepaRG_CYP1A2: Life Technologies and Expression Analysis (LTEA) Assay for Cytochrome P450 (CYP1A2) using HepaRG (AID 2283479). The essentials:
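HepaRG, 48 h exposure, top 100 uM, half-log 8-pt, 0.5% DMSO vehicle, duplicates. Readout: TaqMan qRT-PCR of CYP1A2 mRNA, housekeeping-normalized (ACTB/GAPDH/POLR2A). Gain/loss fit relative to DMSO baseline.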

Read-out in test [2]: cysteine-aspartic acid protease (CASP8), CASP8 (gene 841)
Description: LTEA_HepaRG_CASP8: Life Technologies and Expression Analysis (LTEA) Assay for cysteine-aspartic acid protease (CASP8) using HepaRG (AID 2283480). The essentials:
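Differentiated human HepaRG cells, plated 48 h then switched to serum-free induction medium, were exposed in duplicate for 48 h to 8 half-log concentrations up to 100 uM in 0.5% DMSO. CASP8 mRNA was quantified by qRT-PCR, normalized to ACTB/GAPDH/POLR2A.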

Read-out in test [3]: Cytochrome P450 (CYP2B6), CYP2B6 (gene 1555)
Put plainly: LTEA_HepaRG_CYP2B6: Life Technologies and Expression Analysis (LTEA) Assay for Cytochrome P450 (CYP2B6) using HepaRG (AID 2283481). Summed up: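 Read-out is CYP2B6 mRNA by TaqMan qRT-PCR, normalized to three housekeeping genes and fitted bidirectionally against 0.5% DMSO baseline. Human HepaRG cells received test chemicals for 48 h, top concentration 100 uM, half-log dilutions.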

Read-out in test [4]: Cytochrome P450 2C19 (Homo sapiens) (UniProt P33261)
Put plainly: LTEA_HepaRG_CYP2C19: Life Technologies and Expression Analysis (LTEA) Assay for CYP2C19 using HepaRG (AID 2283482). Summed up: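 HepaRG, 48 h chemical exposure, 8-pt half-log series from 100 uM in 0.5% DMSO, duplicates. Readout: CYP2C19 mRNA by TaqMan qRT-PCR, housekeeping-normalized. Bidirectional fit vs DMSO baseline; phenobarbital 1mM as induction control.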

Read-out in a further test: CYP2C8 (gene 1558)
Description: LTEA_HepaRG_CYP2C8: Life Technologies and Expression Analysis (LTEA) Assay for CYP2C8 using HepaRG (AID 2283483). Summed up: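 Differentiated human HepaRG cells were exposed for 48 h in serum-free induction medium to eight half-log concentrations up to 100 uM in 0.5% DMSO, in duplicate. CYP2C8 mRNA was measured by TaqMan qRT-PCR, normalized to ACTB, GAPDH and POLR2A, and fitted bidirectionally against DMSO.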

Read-out in the next test: CYP2C9 (gene 1559)
Put plainly: LTEA_HepaRG_CYP2C9: Life Technologies and Expression Analysis (LTEA) Assay for CYP2C9 using HepaRG (AID 2283484). Summed up: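 Differentiated human HepaRG cells were exposed 48 h in serum-free induction medium to eight half-log concentrations up to 100 uM in 0.5% DMSO. CYP2C9 mRNA was measured by qRT-PCR, normalized to ACTB, GAPDH and POLR2A, and fitted bidirectionally against DMSO.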

Read-out in the next test: CYP2E1 (gene 1571)
Description: LTEA_HepaRG_CYP2E1: Life Technologies and Expression Analysis (LTEA) Assay for CYP2E1 using HepaRG (AID 2283485). The essentials: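 HepaRG cells in serum-free induction medium exposed 48 h to test chemicals, 8 half-log concentrations up to 100 uM in 0.5% DMSO, duplicate. CYP2E1 mRNA by qRT-PCR, normalized to ACTB, GAPDH, POLR2A; bidirectional fit versus DMSO.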

Read-out in a further test: CYP4A11 (gene 1579)
Put plainly: LTEA_HepaRG_CYP4A11: Life Technologies and Expression Analysis (LTEA) Assay for CYP4A11 using HepaRG (AID 2283486). The essentials:
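CYP4A11 transcript levels were quantified by TaqMan qRT-PCR after HepaRG human liver cells were treated for 48 hours with test chemicals (top 100 uM, half-log dilutions, 0.5% DMSO). Gain or loss of signal was fitted relative to DMSO.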

Read-out in test [5]: Cytochrome P450 3A4 (Homo sapiens) (UniProt P08684)
Description: LTEA_HepaRG_CYP3A4: Life Technologies and Expression Analysis (LTEA) Assay for CYP3A4 using HepaRG (AID 2283487). Summed up:
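CYP3A4 transcript measured by TaqMan qRT-PCR and normalized to three housekeeping genes after 48 h chemical exposure of human HepaRG cells. Top concentration 100 uM, half-log steps, 0.5% DMSO vehicle; gain or loss fitted against DMSO baseline.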

Read-out in test [6]: DNA damage-inducible transcript 3 (DDIT3), DDIT3 (gene 1649)
Put plainly: LTEA_HepaRG_DDIT3: Life Technologies and Expression Analysis (LTEA) Assay for DNA damage-inducible transcript 3 (DDIT3) using HepaRG (AID 2283488). The essentials:
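Differentiated human HepaRG cells in serum-free induction medium were exposed in duplicate for 48 h to 8 concentrations (top 100 uM, half-log steps, 0.5% DMSO). DDIT3 mRNA measured by TaqMan qRT-PCR, normalized to ACTB/GAPDH/POLR2A; bidirectional fit versus DMSO.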

Read-out in test [7]: Pro-epidermal growth factor (Homo sapiens) (UniProt P01133)
Description: LTEA_HepaRG_EGF: Life Technologies and Expression Analysis (LTEA) Assay for Epidermal growth factor (EGF) using HepaRG (AID 2283489). Summed up: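 qRT-PCR readout of EGF transcript after 48 h chemical exposure of HepaRG cells; eight concentrations from 100 uM down in half-log steps, duplicate wells, 0.5% DMSO vehicle. Bidirectional curve fitting against DMSO baseline.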

Read-out in test [8]: Early growth response protein 1 (EGR1) transcription factor, EGR1 (gene 1958)
Put plainly: LTEA_HepaRG_EGR1: Life Technologies and Expression Analysis (LTEA) Assay for Early growth response protein 1 (EGR1) transcription factor using HepaRG (AID 2283490). Summed up: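 Differentiated human HepaRG cells in serum-free induction medium were exposed in duplicate for 48 h to eight concentrations (top 100 uM, half-log steps) in 0.5% DMSO. EGR1 mRNA was quantified by qRT-PCR, normalized to ACTB, GAPDH and POLR2A, and fitted bidirectionally versus DMSO.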

Read-out in test [9]: Ezrin (EZR), EZR (gene 7430)
Put plainly: LTEA_HepaRG_EZR: Life Technologies and Expression Analysis (LTEA) Assay for Ezrin (EZR) using HepaRG (AID 2283491). Summed up:
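HepaRG, 48 h chemical exposure, 8-pt half-log series from 100 uM, 0.5% DMSO vehicle, duplicates. Read-out: EZR mRNA by TaqMan qRT-PCR (Fluidigm array), housekeeping-normalized; bidirectional curve fit vs DMSO baseline.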

Read-out in test [10]: Cytochrome P450 3A7 (Homo sapiens) (UniProt P24462)
Description: LTEA_HepaRG_CYP3A7: Life Technologies and Expression Analysis (LTEA) Assay for CYP3A7 using HepaRG (AID 2283492). The essentials: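 CYP3A7 transcript levels were read by TaqMan qRT-PCR on Fluidigm arrays after 48 h chemical exposure of human HepaRG cells, with housekeeping-gene normalisation. Eight half-log concentrations up to 100 uM in 0.5% DMSO were tested in duplicate.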

Read-out in a further test: CYP3A5 (gene 1577)
Description: LTEA_HepaRG_CYP3A5: Life Technologies and Expression Analysis (LTEA) Assay for CYP3A5 using HepaRG (AID 2283493). The essentials: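 Differentiated HepaRG cells in serum-free induction medium were dosed 48 h with test chemicals (8-point half-log series, top 100 uM, 0.5% DMSO, duplicate). CYP3A5 mRNA measured by qRT-PCR, normalized to ACTB, GAPDH, POLR2A; bidirectional fit versus DMSO.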

Read-out in test [11]: Fatty Acid-Binding Protein 1 (FABP1), FABP1 (gene 2168)
Put plainly: LTEA_HepaRG_FABP1: Life Technologies and Expression Analysis (LTEA) Assay for Fatty Acid-Binding Protein 1 (FABP1) using HepaRG (AID 2283494). The essentials:
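Differentiated human HepaRG cells were exposed in duplicate for 48 h in serum-free induction medium to 8-point half-log concentration series topping at 100 uM in 0.5% DMSO. FABP1 mRNA measured by TaqMan qRT-PCR, normalized to ACTB/GAPDH/POLR2A; bidirectional fit versus DMSO.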

Read-out in test [12]: Cytochrome P450 4A22 (Homo sapiens) (UniProt Q5TCH4)
Description: LTEA_HepaRG_CYP4A22: Life Technologies and Expression Analysis (LTEA) Assay for Cytochrome P450 4A22 (CYP4A22) using HepaRG (AID 2283495). Summed up:
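HepaRG, 48 h post-plating -> serum-free induction medium; dosed 48 h, duplicate, 8 conc. (100 uM top, half-log), 0.5% DMSO. Readout: CYP4A22 mRNA by qRT-PCR, ACTB/GAPDH/POLR2A normalization; gain/loss fit relative to DMSO.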

Read-out in test [13]: Cytochrome P450 7A1 (Homo sapiens) (UniProt P22680)
Put plainly: LTEA_HepaRG_CYP7A1: Life Technologies and Expression Analysis (LTEA) Assay for Cytochrome P450 7A1 (CYP7A1) using HepaRG (AID 2283496). Summed up: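 Gene expression endpoint in human HepaRG liver cells treated for 48 h with test chemicals (up to 100 uM, 0.5% DMSO). Values come from bidirectional concentration-response fitting versus DMSO.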

Activity calls are given as the source filed them. Rule for the calls: active = hit-call score of the fitted dose curve at least 0.9, where 1 is the maximum; inactive = score below 0.9.

Sequence of Caspase-3 (Homo sapiens) (P42574 whole entry, looked up): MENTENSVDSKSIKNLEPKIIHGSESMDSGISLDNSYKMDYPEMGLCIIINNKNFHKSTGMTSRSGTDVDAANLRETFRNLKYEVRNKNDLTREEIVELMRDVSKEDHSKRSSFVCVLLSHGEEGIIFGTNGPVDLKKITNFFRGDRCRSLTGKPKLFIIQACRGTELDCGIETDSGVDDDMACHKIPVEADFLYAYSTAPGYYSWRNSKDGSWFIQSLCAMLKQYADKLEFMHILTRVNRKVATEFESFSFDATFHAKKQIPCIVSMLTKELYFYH
Sequence of Cytochrome P450 3A4 (Homo sapiens) (P08684 whole entry, looked up): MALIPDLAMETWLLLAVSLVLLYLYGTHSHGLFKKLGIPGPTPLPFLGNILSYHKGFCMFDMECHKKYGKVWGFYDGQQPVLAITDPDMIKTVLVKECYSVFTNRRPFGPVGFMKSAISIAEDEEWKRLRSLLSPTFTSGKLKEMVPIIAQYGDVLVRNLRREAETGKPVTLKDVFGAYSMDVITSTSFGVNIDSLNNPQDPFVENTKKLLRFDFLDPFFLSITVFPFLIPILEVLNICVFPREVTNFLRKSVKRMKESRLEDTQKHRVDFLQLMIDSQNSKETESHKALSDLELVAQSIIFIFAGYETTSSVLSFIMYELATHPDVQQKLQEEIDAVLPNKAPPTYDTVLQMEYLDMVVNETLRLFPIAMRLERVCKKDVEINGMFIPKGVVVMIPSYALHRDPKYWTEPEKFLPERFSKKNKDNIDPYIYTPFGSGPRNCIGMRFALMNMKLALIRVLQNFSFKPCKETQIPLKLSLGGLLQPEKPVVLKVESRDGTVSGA
Sequence of Cytochrome P450 2C19 (Homo sapiens) (P33261 whole entry, looked up): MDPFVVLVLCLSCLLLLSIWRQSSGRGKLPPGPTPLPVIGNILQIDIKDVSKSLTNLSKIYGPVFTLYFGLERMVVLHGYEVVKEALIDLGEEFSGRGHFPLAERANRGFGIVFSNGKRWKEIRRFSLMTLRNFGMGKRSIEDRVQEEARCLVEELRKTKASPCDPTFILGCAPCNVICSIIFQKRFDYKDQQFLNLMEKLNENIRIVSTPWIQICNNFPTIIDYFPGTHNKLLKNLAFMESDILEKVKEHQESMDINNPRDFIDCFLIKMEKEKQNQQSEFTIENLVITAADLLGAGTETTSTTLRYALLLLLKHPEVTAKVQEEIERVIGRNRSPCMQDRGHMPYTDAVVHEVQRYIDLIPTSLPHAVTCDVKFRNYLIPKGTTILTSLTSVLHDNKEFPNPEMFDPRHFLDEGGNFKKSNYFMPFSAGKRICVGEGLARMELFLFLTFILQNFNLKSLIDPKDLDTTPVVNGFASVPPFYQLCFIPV
Sequence of Cytochrome P450 3A7 (Homo sapiens) (P24462 whole entry, looked up): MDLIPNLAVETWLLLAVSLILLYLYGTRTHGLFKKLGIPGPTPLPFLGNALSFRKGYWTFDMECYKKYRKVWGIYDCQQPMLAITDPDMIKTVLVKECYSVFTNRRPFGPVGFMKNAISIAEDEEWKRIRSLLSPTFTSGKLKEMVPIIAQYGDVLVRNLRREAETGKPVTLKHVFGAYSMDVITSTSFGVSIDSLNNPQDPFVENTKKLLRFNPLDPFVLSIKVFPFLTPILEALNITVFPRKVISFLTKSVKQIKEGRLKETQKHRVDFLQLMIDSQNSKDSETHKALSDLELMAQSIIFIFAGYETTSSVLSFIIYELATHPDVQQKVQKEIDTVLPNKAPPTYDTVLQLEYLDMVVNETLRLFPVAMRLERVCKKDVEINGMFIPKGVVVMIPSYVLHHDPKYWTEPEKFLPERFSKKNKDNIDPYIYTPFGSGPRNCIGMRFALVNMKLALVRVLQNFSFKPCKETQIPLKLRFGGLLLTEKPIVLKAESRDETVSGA

Regarding `Cc1ccccc1Cl`, the compound was classed as inactive (with Caspase-3 (Homo sapiens); in test [1]; in [2]; in test [3]; in [4]; with CYP2C8 (gene 1558)). The compound was called inactive (in the test with CYP2C9 (gene 1559); with CYP2E1 (gene 1571); with CYP4A11 (gene 1579); in test [5]; in [6]; in test [7]). Further, the outcome (in test [8]; in test [9]; in test [10]; with CYP3A5 (gene 1577); in test [11]; in [12]) was inactive. The compound was called inactive in [13].

On to `O=C(O)CCCCC(=O)O`, for which the compound was called inactive (with Caspase-3 (Homo sapiens); in [1]; in [2]; in test [3]; in [4]; with CYP2C8 (gene 1558)). The result (with CYP2C9 (gene 1559); with CYP2E1 (gene 1571); with CYP4A11 (gene 1579); in test [5]; in test [6]; in [7]) was inactive. In addition, the outcome (in test [8]; in [9]; in [10]; with CYP3A5 (gene 1577); in test [11]; in test [12]) was inactive. Moreover, the outcome in test [13] was inactive.

Consider `Cc1ccc2ncccc2c1`, for which the compound was called inactive (with Caspase-3 (Homo sapiens); in [1]; in test [2]; in test [4]; with CYP2C8 (gene 1558); with CYP2C9 (gene 1559)). Moreover, the compound was classed as inactive (with CYP2E1 (gene 1571); with CYP4A11 (gene 1579); in test [5]; in test [6]; in test [7]; in test [8]). The compound was classed as inactive (in [9]; in test [10]; with CYP3A5 (gene 1577); in test [11]; in test [12]; in test [13]). In test [3], the concentration at half-maximal activity (AC50) is 13.2 µM (active).

For the compound `CC1(C)CC(N=C=O)CC(C)(CN=C=O)C1` (stereo not given), the call (with Caspase-3 (Homo sapiens); in test [1]; in [2]; in test [3]; in [4]; in the test with CYP2C8 (gene 1558)) was inactive. Further, the outcome (with CYP2C9 (gene 1559); in the test with CYP4A11 (gene 1579); in [5]; in test [6]; in test [7]; in test [8]) was inactive. The result (in test [10]; with CYP3A5 (gene 1577); in test [12]; in [13]) was inactive. Also, the half-maximal activity concentration (AC50) with CYP2E1 (gene 1571) is 24 µM (active); in test [11], 26.2 µM (active).
